ERG-DNA inh – inhibitors of human ERG Ets domain-DNA interaction | P11308 | fluorescence polarization, His-ERG Ets domain / labelled DNA | Potency, µM (doses to about 76.9 µM), actives largely listed as inhibitors | 370,000 tested, 0.028% active | AID 624246; active = well fitted inhibition curve with a large enough effect in the polarisation, with a control signal flat; inconclusive = small, poorly fitted or top-dose-only effect, or effect the other way, or a change in a side signal; inactive = no such curve, though single readings can be large or run the other way; the % refers to the polarisation;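 note: polarization taken with two DNA probes labelled with fluorescein and Texas red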
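His-tagged ERG Ets domain (1 uM in the protein solution; 300mM KCl, 50mM Tris-HCl, 1mM EDTA, 1mM DTT, pH 7.5) received compound, then a probe mix of 5 nM fluorescein-DNA and 100nM Texas-615-DNA. Fluorescence polarization was read for both dyes.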
Nrf2 inh – Nrf2 pathway inhibition. AID 504444. 360,000 tested, 2.1% active. A549 ARE-Fluc reporter, luciferase luminescence, 18-24 h. Potency, µM (top dose mostly 46 µM), usual class: inhibitors; note: nearly all actives have a fitted effect of over 60% in size
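Nrf2 activity is the BugLite luminescence, read 15 min after reagent at room temperature, following CellTiter-Fluor cytotoxicity readout (30 min, 37C). Compound titrations were applied for 18-24 h to 5000 A549 ARE_Fluc cells/well in 5% FBS OPTI-MEM.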
ALOX12 inh – ALOX12 (human) lipoxygenase inhibition; 580,000 tested, 1.1% active; P18054; purified 12hLO, xylenol orange hydroperoxide absorbance; Potency, µM (doses to about 108 µM), actives largely listed as inhibitors
Target sequence (P18054 whole entry, looked up): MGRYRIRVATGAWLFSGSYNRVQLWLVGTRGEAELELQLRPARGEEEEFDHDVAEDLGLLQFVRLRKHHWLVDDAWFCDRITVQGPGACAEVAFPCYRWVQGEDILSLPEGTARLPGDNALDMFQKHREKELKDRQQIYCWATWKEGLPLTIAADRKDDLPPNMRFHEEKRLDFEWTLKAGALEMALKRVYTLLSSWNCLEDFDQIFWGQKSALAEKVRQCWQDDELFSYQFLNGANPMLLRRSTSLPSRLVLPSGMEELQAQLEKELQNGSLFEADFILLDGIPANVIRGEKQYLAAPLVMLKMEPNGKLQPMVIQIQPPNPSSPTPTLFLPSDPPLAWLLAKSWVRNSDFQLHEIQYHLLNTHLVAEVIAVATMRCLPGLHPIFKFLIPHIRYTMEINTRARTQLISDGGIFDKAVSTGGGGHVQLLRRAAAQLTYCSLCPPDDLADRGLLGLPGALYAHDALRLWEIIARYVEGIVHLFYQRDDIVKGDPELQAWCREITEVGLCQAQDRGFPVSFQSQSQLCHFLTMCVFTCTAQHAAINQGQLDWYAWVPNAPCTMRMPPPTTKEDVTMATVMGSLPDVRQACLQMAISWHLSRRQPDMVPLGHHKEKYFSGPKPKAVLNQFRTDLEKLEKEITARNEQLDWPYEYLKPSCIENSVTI
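Purified human 12hLO (150 nM final) in 25 mM Hepes, 0.01% Triton X-100, pH 7.0 was preincubated 15 min at room temperature with compound. Then 40 uM arachidonic acid was added, 30 min. Hydroperoxide was read by Fe-XO absorbance ratio 573/405 nm.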
LDHA inh – blocks human lactate dehydrogenase A; P00338; AID 1347041; 480,000 tested, 0.15% active; activity change, % (values are at about 110 or 230 µM); purified LDHA, NADH/diaphorase-resazurin fluorescence; hits give low values; in the data active = activity change below about -30%; inconclusive = mostly about -25% to -30%
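Resorufin fluorescence (ex540/em590), read at 0 and 20 min after diaphorase/resazurin addition, reports the NADH left after a 5 min room-temperature reaction of 2 nM human LDH5 with 0.06 mM NADH and 0.2 mM pyruvate.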
Nrf2 ARE act – activators of Nrf2 (ARE) signaling. AREc32 ARE-luciferase reporter (MCF7-derived line), luminescence, 24 h. Potency, µM (highest dose often 46.1 µM), hits mostly activators. 410,000 tested, 0.31% active; note: nearly all actives have a fitted effect of over 65% in size
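ARE activation measured as luciferase luminescence (Steady-Glo, 30 min RT) in AREc32_Fluc cells after 24 hr compound exposure at 37 deg C, 5% CO2; cells seeded overnight at 1000/well in OPTI-MEM, 5% FBS.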
A549 tox – A549 cytotoxicity, counter-screen for Nrf2 inhibitors; A549 ARE-Fluc cells, CellTiter-Fluor viability, 18-24 h; AID 504648; Potency, µM (doses to about 46 µM), most hits filed as inhibitors; 390,000 tested, 0.16% active
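A549 ARE-Fluc cells in 5% FBS OPTI-MEM, 5000 cells/well, rested 2 h then exposed to compounds in concentration-response for 18-24 h at 37 °C. Viability by CellTiter-Fluor fluorescence (Ex 405/Em 525) after 30 min; luciferase luminescence (BugLite, 15 min, RT) read afterwards.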
A number is an active result; - = inactive; ? = inconclusive; . = no result shown; ! = not active in a repeat; [ ] = dose if it differs, or a comment. Most compounds without a hit are left out; they make up all but 2.7% or so of the library. Unless noted, calls come from the whole dose curve; as a rule, active = well fitted curve in the direction sought with a large enough effect; inconclusive = small, poorly fitted or top-dose-only effect, or another doubt; inactive = no such curve, though single readings can be large; an effect the other way counts as inactive or inconclusive.

SMILES	ERG-DNA inh	Nrf2 inh	ALOX12 inh	LDHA inh	Nrf2 ARE act	A549 tox
Cc1ccc(NC(=O)COc2ccccc2C#N)cc1S(=O)(=O)N1CCCCCC1	-	-	-	-	-	-
O=C1NCc2ccccc2CC12CCN(Cc1ccnc3ccccc13)CC2	.	.	28µM	.	.	.
CCOc1ccc(-c2cc3ccccc3[nH]2)cc1	.	.	13µM	-	.	.
Cc1cccc(NC(=O)COc2ncnc3ccc(Br)cc23)c1	.	.	-	-	.	.
Cc1ccc(C2C3=C(CC(C)(C)CC3=O)Nc3c2c(=O)n(C)c(=O)n3C)cc1 (configuration not stated)	.	.	?	-	.	.
NS(=O)(=O)c1ccc(N2N=C(c3ccc(Br)cc3)CC2c2ccc(F)cc2)cc1 (configuration not stated)	-	18µM	-	-	-	?
O=C(NC1Cc2ccccc2C1)c1ccccc1	.	.	?	-	.	.
O=C(O)c1cncnc1/C=C/c1ccc2ccccc2c1	.	.	?	-	.	.
CC(OC(=O)c1nn(C)c(=O)c2ccccc12)C(N)=O (configuration not stated)	.	.	-	-	.	.
COc1ccc(Nc2cc(C)nc3ncnn23)c(OC)c1	-	-	-	-	-	-
Cc1cc(C)cc(-n2nnc(-c3nsc(NC(=O)c4ccccc4Cl)n3)c2C)c1	-	-	-	-	-	-
COc1cc(/C=C2/CCc3ccccc3C2=O)cc(OC)c1OC	-	15µM	-	-	?	-
O=[N+]([O-])c1ccccc1/C=N/OCc1ccc(Br)cc1	.	.	-	-	.	.
O=C(NCc1ccco1)c1cc2ccc(Cl)cc2[nH]1	.	.	?	-	.	.
COc1ccccc1/C=C1\SC(=S)N(CCC(=O)NCCCN2CCOCC2)C1=O	-	?	-	-	-	23.1µM
O=C(O)c1ccc(Cl)cc1Nc1nc2cc(Cl)ccc2o1	-	?	8.9µM	-	-	-
CN(C)C(=O)c1ccc(-c2cc(-n3ccnc3)ncn2)cc1	.	.	25µM	.	.	.
Cc1cccc(C)c1Nc1c(-c2ccsc2)nc2ccccn12	-	18µM	?	-	-	-
Cc1ccc(-c2nc3cc(NC(=O)/C=C/c4ccco4)ccc3o2)cc1	.	.	?	-	.	.
CN(CCCCOc1ccc2ccccc2c1)CCCCOc1ccc2ccccc2c1	.	.	?	-	.	.
CCCc1cc(C(N)=O)c(NC(=O)c2ccoc2C)s1	-	.	32µM	-	-	-
CN(c1ccc(F)cc1)S(=O)(=O)c1ccc(Cl)c(C(=O)Nc2ccncc2)c1	-	18µM	-	-	-	-
Cc1cccc(NC(=O)CC(=O)Nc2cccc(C)c2)c1	-	-	-	-	-	-
COc1ccc(CN2C(=O)CO[C@H]3CN(Cc4c[nH]c5ccccc45)C[C@H]32)cc1	.	.	40µM	.	.	.
COC(=O)C1=C(C)N(Cc2ccccc2)C(=O)N[C@H]1c1ccc(Br)cc1	-	-	-	-	-	-
SMILES	ERG-DNA inh	Nrf2 inh	ALOX12 inh	LDHA inh	Nrf2 ARE act	A549 tox
COCCN(Cc1cc2cc3c(cc2nc1Cl)OCO3)C(=O)Nc1ccc(OC)cc1	-	7.3µM	-	-	-	-
COc1ccc(OCCCC(=O)Oc2ccc3oc4ccccc4c3c2)cc1	.	.	12.6µM	-	.	.
Cc1ccc(-c2cc(C(=O)NCCC(c3ccccc3)c3ccccc3)c3ccccc3n2)cc1	.	.	-	-	.	.
Cc1ccc(-c2cc(C(=O)N3CCCC(C(F)(F)F)C3)c3ccccc3n2)o1 (configuration not stated)	-	-	7.9µM!	-	-	-
Cc1ccc(N2C(=O)[C@@H]3[C@H](C2=O)C2c4ccccc4C=CN2[C@@H]3C(=O)c2ccco2)c(C)c1 (some centres not stated)	-	-	14µM	-	-	-
O=C(Nc1ccccc1)c1cc(S(=O)(=O)NCc2ccncc2)ccc1Cl	-	18µM	-	-	-	-
COC(=O)CSc1nc(N)c(C#N)c(-c2ccco2)c1C#N	-	.	-	-	14.1µM	-
COc1ccc(N(Cc2ccccc2)S(=O)(=O)c2cccc(C(=O)Nc3ncccc3C)c2)cc1	-	18.4µM	-	-	-	-
COc1ccc2cc(C(=O)N3CCN(S(=O)(=O)c4ccc(C)cc4C)CC3)c(C)nc2c1	.	.	-	-	.	.
CCC1CCCCN1C(=O)COC(=O)c1cnc2ccccc2n1 (configuration not stated)	.	.	-	-	.	.
C[C@@H](NCCCc1cccc(C(F)(F)F)c1)c1cccc2ccccc12	.	.	8.9µM!	-	.	.
COc1ccc(CN2CCN(C(C)C(=O)N(C)Cc3cccc(F)c3)CC2)cc1OC (configuration not stated)	-	?	-	-34.5	-	-
CCCCc1ccc(NC(=S)NNC=O)cc1	.	.	?	-	.	.
CC1=C(C(=O)OCc2ccc3c(c2)OCO3)C(c2ccc(O)c([N+](=O)[O-])c2)NC(=O)N1 (configuration not stated)	-	?	-	-	-	-
COc1ccc(C(=O)c2sc(Nc3ccc(NC(C)=O)cc3)nc2C)cc1	-	-	-	-	-	-
Cc1noc([C@@H](C)NC(=O)Nc2ccc(Cl)cc2)c1C(=O)O	.	.	20µM	.	.	.
CCCCCCCn1c(SCC(=O)O)nc2c1c(=O)[nH]c(=O)n2C	.	.	?	-	.	.
CCS(=O)(=O)NCC1(COc2ccccc2)C[C@@H](O)[C@@H](O)C1 (some centres not stated)	.	.	56.2µM	.	.	.
COc1cc(/C=N/NC(=O)CNc2cccc(C(F)(F)F)c2)ccc1OC(=O)c1ccccc1F	.	.	-	-32	.	.

Screening data deposited in PubChem BioAssay by National Center for Advancing Translational Sciences (NCATS).
